From PubChem BioAssay (Tox21)
Records with an inconclusive call do not appear. Active and inactive are the calls of the source. Calls follow the shape of the dose curve; as a rule, active = well fitted curve in the direction sought with a large enough effect in the repeat runs; inconclusive = weak or mixed curves; inactive = no such curve, though single readings can be large; an effect the other way counts as inactive or inconclusive.

Key:
[1] = target: Cytochrome P450 2D6 (Homo sapiens) (UniProt P10635); assay: Cytochrome P450 Family 2 Subfamily D Member 6 (CYP2D6) small molecule antagonists: luciferase reporter qHTS assay (AID 1671196); settings: P450-Glo CYP2D6 enzyme assay, luciferin luminescence, 1 h; series mostly up to 115 µM; also: nearly all actives have a fitted effect of over 50% in size; also: potency is read from the fitted curve at half-maximal effect
Cytochrome P450 2D6 (Homo sapiens), sequence (P10635 whole entry, looked up): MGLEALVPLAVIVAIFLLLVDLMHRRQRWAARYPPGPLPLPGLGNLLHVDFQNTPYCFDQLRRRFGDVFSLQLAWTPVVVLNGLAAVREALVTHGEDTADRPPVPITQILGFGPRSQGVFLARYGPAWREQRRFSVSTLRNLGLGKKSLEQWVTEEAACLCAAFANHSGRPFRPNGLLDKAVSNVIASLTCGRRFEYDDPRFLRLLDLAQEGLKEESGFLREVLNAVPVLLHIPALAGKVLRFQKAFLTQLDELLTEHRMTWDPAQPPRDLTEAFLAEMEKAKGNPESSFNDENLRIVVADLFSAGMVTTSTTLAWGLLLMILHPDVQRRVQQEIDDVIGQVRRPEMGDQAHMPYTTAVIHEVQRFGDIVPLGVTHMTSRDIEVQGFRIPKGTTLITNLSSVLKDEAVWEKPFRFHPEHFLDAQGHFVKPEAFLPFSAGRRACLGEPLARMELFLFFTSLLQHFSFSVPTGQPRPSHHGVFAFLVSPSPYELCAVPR
Method in brief: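 Luminogenic proluciferin substrate, CYP2D6 enzyme; 10 min RT preincubation with compound, NADPH regeneration system added, 1 h RT. Stop/detection reagent, 20 min RT, luminescence read (RLU). Signal proportional to CYP activity.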

[2] = target: Cytochrome P450 2C19 (Homo sapiens) (UniProt P33261); assay: Cytochrome P450 Family 2 Subfamily C Member 19 (CYP2C19) small molecule antagonists: luciferase reporter qHTS assay (AID 1671197); settings: P450-Glo CYP2C19 enzyme, luciferin luminescence, 1 h; series mostly up to 115 µM; also: nearly all actives have a fitted effect of over 65% in size; also: potency is read from the fitted curve at half-maximal effect
Cytochrome P450 2C19 (Homo sapiens), sequence (P33261 whole entry, looked up): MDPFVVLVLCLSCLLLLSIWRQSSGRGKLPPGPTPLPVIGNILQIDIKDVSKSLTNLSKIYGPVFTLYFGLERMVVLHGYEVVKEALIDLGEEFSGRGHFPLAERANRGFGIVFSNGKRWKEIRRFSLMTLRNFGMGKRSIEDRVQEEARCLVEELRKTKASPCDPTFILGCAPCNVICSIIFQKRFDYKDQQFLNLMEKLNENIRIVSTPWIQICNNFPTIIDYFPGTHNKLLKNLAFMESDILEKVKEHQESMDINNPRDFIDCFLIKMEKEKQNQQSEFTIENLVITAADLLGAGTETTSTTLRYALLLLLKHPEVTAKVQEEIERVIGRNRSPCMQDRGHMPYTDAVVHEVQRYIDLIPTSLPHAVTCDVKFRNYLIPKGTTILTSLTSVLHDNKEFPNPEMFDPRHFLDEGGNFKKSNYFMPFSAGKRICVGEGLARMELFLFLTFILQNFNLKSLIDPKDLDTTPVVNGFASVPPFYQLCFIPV
Method in brief: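 First, compounds are pinned into enzyme-substrate mix and held 10 min at room temperature. Second, NADPH regeneration solution is added and plates incubate 1 h at 37C. Third, detection reagent is added and luminescence read after 20 min.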

[3] = target: Cytochrome P450 2C9 (Homo sapiens) (UniProt P11712); assay: Cytochrome P450 Family 2 Subfamily C Member 9 (CYP2C9) small molecule antagonists: luciferase reporter qHTS assay (AID 1671198); settings: P450-Glo CYP2C9 enzyme assay, luciferin luminescence; series mostly up to 115 µM; also: nearly all actives have a fitted effect of over 50% in size; also: potency is read from the fitted curve at half-maximal effect
Cytochrome P450 2C9 (Homo sapiens), sequence (P11712 whole entry, looked up): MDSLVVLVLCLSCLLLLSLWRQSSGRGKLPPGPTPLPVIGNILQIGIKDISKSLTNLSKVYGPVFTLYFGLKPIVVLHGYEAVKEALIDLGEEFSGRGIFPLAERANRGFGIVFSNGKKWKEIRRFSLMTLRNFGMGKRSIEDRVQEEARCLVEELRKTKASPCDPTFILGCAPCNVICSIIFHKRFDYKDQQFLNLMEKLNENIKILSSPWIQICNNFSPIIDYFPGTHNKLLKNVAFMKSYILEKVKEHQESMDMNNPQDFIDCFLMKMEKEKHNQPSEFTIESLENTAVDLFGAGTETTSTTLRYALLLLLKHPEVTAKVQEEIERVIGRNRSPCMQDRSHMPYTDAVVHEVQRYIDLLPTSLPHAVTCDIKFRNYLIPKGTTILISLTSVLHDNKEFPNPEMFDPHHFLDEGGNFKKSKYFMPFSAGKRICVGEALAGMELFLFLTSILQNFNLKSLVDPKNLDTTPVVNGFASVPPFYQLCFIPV
Method in brief: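 Enzyme-substrate mix preincubated with compound 10 min at room temperature; reaction started with NADPH regeneration solution, 1 h 37C. Luminescent luciferin product read after 20 min detection reagent.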

[4] = target: Cytochrome P450 1A2 (Homo sapiens) (UniProt P05177); assay: Cytochrome P450 Family 1 Subfamily A Member 2 (CYP1A2) small molecule antagonists: luciferase reporter qHTS assay (AID 1671199); settings: P450-Glo CYP1A2 enzyme, luciferin luminescence, 1 h; series mostly up to 53 µM; also: nearly all actives have a fitted effect of over 50% in size; also: potency is read from the fitted curve at half-maximal effect
Cytochrome P450 1A2 (Homo sapiens), sequence (P05177 whole entry, looked up): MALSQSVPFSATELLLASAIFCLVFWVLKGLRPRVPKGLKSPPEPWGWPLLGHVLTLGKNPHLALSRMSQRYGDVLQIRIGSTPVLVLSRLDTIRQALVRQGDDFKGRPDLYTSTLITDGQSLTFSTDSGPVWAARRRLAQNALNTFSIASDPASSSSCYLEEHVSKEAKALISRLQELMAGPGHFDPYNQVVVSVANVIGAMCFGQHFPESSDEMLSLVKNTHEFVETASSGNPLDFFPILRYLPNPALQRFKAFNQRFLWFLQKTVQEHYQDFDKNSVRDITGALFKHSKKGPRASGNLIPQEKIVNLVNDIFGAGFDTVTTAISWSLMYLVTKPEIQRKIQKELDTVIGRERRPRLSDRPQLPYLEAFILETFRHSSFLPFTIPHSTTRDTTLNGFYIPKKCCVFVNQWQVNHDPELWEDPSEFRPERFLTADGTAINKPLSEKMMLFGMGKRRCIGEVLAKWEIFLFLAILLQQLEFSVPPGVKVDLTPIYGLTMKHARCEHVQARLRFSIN
Method in brief: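 Luminescence readout (relative luminescence units) after luciferin detection reagent, 20 min RT. Preceded by 1 h room-temperature CYP1A2 reaction with NADPH regeneration solution following 10 min compound preincubation with enzyme and proluciferin substrate. Furafylline positive control.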

[5] = target: Voltage-gated inwardly rectifying potassium channel KCNH2 (Homo sapiens) (UniProt Q12809); assay: Human Ether-a-go-go-Related Gene (hERG) channel small molecule antagonists: fluorescence cell-based qHTS assay (AID 1671200); settings: hERG-U2OS cells, FluxOR thallium flux fluorescence; series mostly up to 76.8 µM;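 also: hERG-expressing U2OS cells given a thallium stimulus after FluxOR II dye loading; nearly all actives have a fitted effect of over 50% in size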
Voltage-gated inwardly rectifying potassium channel KCNH2 (Homo sapiens), sequence (Q12809 whole entry, looked up): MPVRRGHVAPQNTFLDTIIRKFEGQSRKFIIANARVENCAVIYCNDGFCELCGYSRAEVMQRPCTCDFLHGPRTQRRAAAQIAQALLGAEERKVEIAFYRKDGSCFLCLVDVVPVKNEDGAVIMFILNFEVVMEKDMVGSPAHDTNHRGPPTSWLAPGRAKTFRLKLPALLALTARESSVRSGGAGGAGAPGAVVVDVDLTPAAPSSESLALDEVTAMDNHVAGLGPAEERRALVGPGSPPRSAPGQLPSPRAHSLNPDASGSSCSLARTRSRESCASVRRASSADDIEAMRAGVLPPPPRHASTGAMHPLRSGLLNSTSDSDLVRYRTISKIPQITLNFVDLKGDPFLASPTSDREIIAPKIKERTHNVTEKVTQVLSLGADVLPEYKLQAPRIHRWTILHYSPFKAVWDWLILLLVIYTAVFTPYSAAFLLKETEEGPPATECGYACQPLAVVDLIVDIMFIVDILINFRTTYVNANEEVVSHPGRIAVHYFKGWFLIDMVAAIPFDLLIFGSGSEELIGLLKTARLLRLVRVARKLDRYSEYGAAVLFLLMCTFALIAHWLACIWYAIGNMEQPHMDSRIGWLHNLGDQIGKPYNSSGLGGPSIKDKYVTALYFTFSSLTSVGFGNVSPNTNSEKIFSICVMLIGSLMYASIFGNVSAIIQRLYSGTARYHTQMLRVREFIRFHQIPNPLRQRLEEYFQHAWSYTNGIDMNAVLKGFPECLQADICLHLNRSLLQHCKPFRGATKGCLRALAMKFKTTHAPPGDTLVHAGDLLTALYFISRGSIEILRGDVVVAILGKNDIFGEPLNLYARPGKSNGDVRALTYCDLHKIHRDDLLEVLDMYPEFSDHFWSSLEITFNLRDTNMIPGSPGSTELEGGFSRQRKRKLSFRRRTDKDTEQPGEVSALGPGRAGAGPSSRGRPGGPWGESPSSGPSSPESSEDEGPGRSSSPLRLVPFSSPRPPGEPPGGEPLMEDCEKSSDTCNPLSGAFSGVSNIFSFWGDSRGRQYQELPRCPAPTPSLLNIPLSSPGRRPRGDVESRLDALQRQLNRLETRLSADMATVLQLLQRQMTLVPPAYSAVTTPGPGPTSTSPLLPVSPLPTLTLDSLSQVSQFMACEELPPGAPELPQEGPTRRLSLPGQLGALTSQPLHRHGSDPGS
Method in brief: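 Channel function was assessed by thallium flux. Cells seeded the previous day and kept at 37 C took up FluxOR II dye over 1 h in the dark at room temperature, then sat another 10 min before stimulation.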

[6] = target: Cytochrome P450 3A4 (Homo sapiens) (UniProt P08684); assay: Cytochrome P450 Family 3 Subfamily A Member 4 (CYP3A4) small molecule antagonists: luciferase reporter qHTS assay (AID 1671201); settings: P450-Glo CYP3A4 enzyme, luciferin luminescence, 1 h; series mostly up to 115 µM; also: nearly all actives have a fitted effect of over 50% in size; also: potency is read from the fitted curve at half-maximal effect
Cytochrome P450 3A4 (Homo sapiens), sequence (P08684 whole entry, looked up): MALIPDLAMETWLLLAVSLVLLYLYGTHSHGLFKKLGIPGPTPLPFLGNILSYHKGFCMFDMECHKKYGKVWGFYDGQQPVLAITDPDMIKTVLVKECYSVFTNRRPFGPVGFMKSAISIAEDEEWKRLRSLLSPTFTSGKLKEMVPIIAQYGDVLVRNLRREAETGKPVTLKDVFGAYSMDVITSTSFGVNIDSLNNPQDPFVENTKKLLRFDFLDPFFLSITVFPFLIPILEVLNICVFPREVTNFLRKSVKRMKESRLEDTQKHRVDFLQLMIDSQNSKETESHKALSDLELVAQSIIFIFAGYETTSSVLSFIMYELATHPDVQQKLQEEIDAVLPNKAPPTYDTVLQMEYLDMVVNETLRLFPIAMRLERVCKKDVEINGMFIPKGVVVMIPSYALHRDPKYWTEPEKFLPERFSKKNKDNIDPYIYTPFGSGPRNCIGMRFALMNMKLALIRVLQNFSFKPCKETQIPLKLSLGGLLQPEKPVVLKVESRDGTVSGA
Method in brief: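 Compounds in DMSO were pin-transferred onto CYP3A4 enzyme-substrate mix and held 10 min at room temperature. NADPH regenerating solution started the reaction for 1 h; luciferin detection reagent stopped it, and luminescence was read after 20 min.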
% is scaled to controls: 0 for no effect and ±100 for the full control effect.

CC1(C)S[C@@H]2[C@H](N=CN3CCCCCC3)C(=O)N2[C@H]1C(=O)O
inactive: Potency [1] | Potency [2] | Potency [3] | Potency [4] | Potency [5] | Potency [6]

CCCOC(OCCC)OCCC
inactive: Potency [1] | Potency [2] | Potency [3] | Potency [4] | Potency [5] | Potency [6]

COC(=O)c1ccccc1C(=O)c1ccc(OCCN2CCCCC2)cc1
active: Potency [1] 15.5 µM
inactive: Potency [2] | Potency [3] | Potency [4] | Potency [5] | Potency [6]

O=C(Nc1ccc(Cl)c(Cl)c1)C1CC1
active: Potency [2] 11 µM | Potency [3] 30.9 µM | Potency [4] 0.456 µM
inactive: Potency [1] | Potency [5]

CCn1ccc(NS(=O)(=O)c2ccc(N)cc2)nc1=O
inactive: Potency [1] | Potency [2] | Potency [3] | Potency [4] | Potency [5] | Potency [6]

O=C(/N=N/C(=O)OCc1ccccc1)OCc1ccccc1
active: Potency [2] 1.78 µM | Potency [3] 14.2 µM | Potency [4] 17.8 µM | Potency [6] 39.9 µM
inactive: Potency [1]

CC(CO)c1ccccc1 (configuration not stated)
inactive: Potency [1] | Potency [2] | Potency [3] | Potency [4] | Potency [5] | Potency [6]

CCC(C)(CCC(C)C)C(=O)O (configuration not stated)
inactive: Potency [2] | Potency [4] | Potency [5] | Potency [6]
active: Potency [1] 28.3 µM | Potency [3] 35.6 µM

CC(=O)CCCCn1c(=O)c2c(ncn2C)n(C)c1=O
inactive: Potency [1] | Potency [2] | Potency [3] | Potency [4] | Potency [5] | Potency [6]

Cc1cc(C(C)(C)C)c(O)c(C)c1CC1=NCCN1
inactive: Potency [2] | Potency [3] | Potency [4] | Potency [6]
active: Potency [1] 1.55 µM

CCCCCCOc1ccccc1C(N)=O
inactive: Potency [1] | Potency [5] | Potency [6]
active: Potency [2] 17.4 µM | Potency [3] 8.71 µM | Potency [4] 13.8 µM

O=S(O)(O)=S
inactive: activity change, negative = inhibition [1] -0.0268% [at 10.5 µM] | activity change, negative = inhibition [2] -17.3% [at 10.5 µM] | activity change, negative = inhibition [3] -6.3% [at 10.5 µM] | activity change, negative = inhibition [4] -12.3% [at 10.5 µM] | activity change, negative = inhibition [5] -2.48% [at 6.97 µM] | activity change, negative = inhibition [6] 0.412% [at 10.5 µM]

CC(C)(C)NC(N)=O
inactive: Potency [1] | Potency [3] | Potency [5] | Potency [6]
active: Potency [2] 71 µM | Potency [4] 17.8 µM

COP(=O)(OC)OC(c1ccc(Cl)cc1)P(=O)(OC)OC (configuration not stated)
inactive: Potency [1] | Potency [2] | Potency [3] | Potency [4] | Potency [5] | Potency [6]

CCCCNC1CC(C)(C)NC(C)(C)C1
active: Potency [1] 28.3 µM
inactive: Potency [2] | Potency [3] | Potency [4] | Potency [5] | Potency [6]

C=CCCCCCCCCCCCC
inactive: Potency [1] | Potency [2] | Potency [3] | Potency [4] | Potency [5] | Potency [6]

CCOCCOC(=O)/C=C/c1ccc(OC)cc1
inactive: Potency [1] | Potency [5] | Potency [6]
active: Potency [2] 34.7 µM | Potency [3] 13.8 µM | Potency [4] 7.76 µM

OCCC(F)(F)C(F)(F)C(F)(F)C(F)(F)C(F)(F)C(F)(F)C(F)(F)C(F)(F)F
inactive: Potency [1] | Potency [2] | Potency [3] | Potency [4] | Potency [5] | Potency [6]

CN(C)C(=O)CNC(=O)Cc1ccccc1
inactive: Potency [1] | Potency [2] | Potency [3] | Potency [4] | Potency [5] | Potency [6]

CC(=O)c1ccc2c(c1)Cc1ccccc1-2
active: Potency [2] 20 µM | Potency [3] 12.6 µM | Potency [4] 1.79 µM
inactive: Potency [1] | Potency [5] | Potency [6]

Cc1cccc(C)c1NC(=O)c1ccccc1C(=O)O
inactive: Potency [1] | Potency [2] | Potency [3] | Potency [4] | Potency [5] | Potency [6]

COc1ccc(Br)c(C)c1
inactive: Potency [1] | Potency [3] | Potency [5] | Potency [6]
active: Potency [2] 36 µM | Potency [4] 32 µM

CC(=O)NCCCCCC(=O)O
inactive: Potency [1] | Potency [2] | Potency [3] | Potency [4] | Potency [5] | Potency [6]

C=C(C)C1CCC(C)(O)CC1 (configuration not stated)
inactive: Potency [1] | Potency [2] | Potency [3] | Potency [4] | Potency [5] | Potency [6]

CC(C)CCCC(C)(C)O
inactive: Potency [1] | Potency [2] | Potency [3] | Potency [4] | Potency [5] | Potency [6]

O=C(O)c1ccc(Cl)cc1Cl
inactive: Potency [1] | Potency [2] | Potency [3] | Potency [4] | Potency [5] | Potency [6]

CC1=CCC(C(C)C)=CC1
inactive: Potency [1] | Potency [2] | Potency [3] | Potency [4] | Potency [5] | Potency [6]

CC(C)N(c1ccccc1)C(C)C
inactive: Potency [1] | Potency [2] | Potency [3] | Potency [4] | Potency [5] | Potency [6]

CCOc1cc([N+](=O)[O-])c(OCC)cc1N1CCOCC1
active: Potency [3] 7.96 µM | Potency [4] 1.78 µM
inactive: Potency [1] | Potency [2] | Potency [5] | Potency [6]

CN1CCN(CC(=O)N2c3ccccc3C(=O)Nc3cccnc32)CC1
inactive: activity change, negative = inhibition [1] -4.49% [at 10.5 µM] | activity change, negative = inhibition [2] 8.9% [at 10.5 µM] | activity change, negative = inhibition [3] 2.89% [at 10.5 µM] | activity change, negative = inhibition [4] 13.2% [at 10.5 µM] | activity change, negative = inhibition [5] -0.112% [at 6.97 µM] | activity change, negative = inhibition [6] 4.83% [at 10.5 µM]
